Laboratory results as given in article PMC11006913.
Numbering of substitutions follows the chain as printed.

Columns and labels:
Assay in all cases: PBM; 200 nM protein, PBS
Details in all cases: dsDNA, one strand shown
[1] = biological target: HESX1 (Homo sapiens, UniProt Q9UBX0 95-180, R165K)
[2] = biological target: HESX1 (Homo sapiens, UniProt Q9UBX0 95-180)
[3] = biological target: HESX1 (Homo sapiens, UniProt Q9UBX0 95-180, R109Q)
[4] = biological target: HESX1 (Homo sapiens, UniProt Q9UBX0 95-180, P111T)
[5] = biological target: HESX1 (Homo sapiens, UniProt Q9UBX0 95-180, F115L)
[6] = biological target: ALX3 (Homo sapiens, UniProt O95076 139-225, N203Q)
[7] = biological target: ALX3 (Homo sapiens, UniProt O95076 139-225)
[8] = biological target: PROP1 (Homo sapiens, UniProt O75360 56-141)
[9] = biological target: PROP1 (Homo sapiens, UniProt O75360 56-141, R99H)
[10] = biological target: ALX3 (Homo sapiens, UniProt O95076 139-225, L168Q)
[11] = biological target: ALX3 (Homo sapiens, UniProt O95076 139-225, L168V)
[12] = biological target: PROP1 (Homo sapiens, UniProt O75360 56-141, F88S)
[13] = biological target: ALX3 (Homo sapiens, UniProt O95076 139-225, N203S)
[14] = biological target: T1, NKX2-6 (Homo sapiens, UniProt A6NCS4 118-204)
T1 sequence: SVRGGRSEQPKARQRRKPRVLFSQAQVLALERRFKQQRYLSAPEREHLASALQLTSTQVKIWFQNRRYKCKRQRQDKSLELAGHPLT

[15] = biological target: PITX2 (Homo sapiens, UniProt Q99697 72-157)
[16] = biological target: T2, NKX2-6 (Homo sapiens, UniProt A6NCS4 118-204, F151L)
T2 sequence: T1 sequence with F34L

[17] = biological target: T3, NKX2-6 (Homo sapiens, UniProt A6NCS4 118-204, R150C)
T3 sequence: T1 sequence with R33C

Chain of HESX1 (Homo sapiens, UniProt Q9UBX0 95-180, F115L) (Q9UBX0 95-180 F115L): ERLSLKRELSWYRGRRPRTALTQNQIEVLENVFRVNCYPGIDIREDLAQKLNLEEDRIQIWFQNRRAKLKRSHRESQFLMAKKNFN
Chain of HESX1 (Homo sapiens, UniProt Q9UBX0 95-180, P111T) (Q9UBX0 95-180 P111T): as the sequence (Q9UBX0 95-180 F115L) above, with P17T, L21F counted along it
Chain of HESX1 (Homo sapiens, UniProt Q9UBX0 95-180) (Q9UBX0 95-180): as the sequence (Q9UBX0 95-180 F115L) above, with L21F counted along it
Chain of HESX1 (Homo sapiens, UniProt Q9UBX0 95-180, R109Q) (Q9UBX0 95-180 R109Q): as the sequence (Q9UBX0 95-180 F115L) above, with R15Q, L21F counted along it
Chain of HESX1 (Homo sapiens, UniProt Q9UBX0 95-180, R165K) (Q9UBX0 95-180 R165K): as the sequence (Q9UBX0 95-180 F115L) above, with L21F, R71K counted along it
Chain of PROP1 (Homo sapiens, UniProt O75360 56-141) (O75360 56-141): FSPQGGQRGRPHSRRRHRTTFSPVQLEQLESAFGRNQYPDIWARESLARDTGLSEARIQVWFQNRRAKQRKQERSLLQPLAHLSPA
Chain of PROP1 (Homo sapiens, UniProt O75360 56-141, R99H) (O75360 56-141 R99H): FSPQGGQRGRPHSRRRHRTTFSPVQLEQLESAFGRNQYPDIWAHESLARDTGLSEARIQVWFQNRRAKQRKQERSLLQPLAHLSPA
Chain of PROP1 (Homo sapiens, UniProt O75360 56-141, F88S) (O75360 56-141 F88S): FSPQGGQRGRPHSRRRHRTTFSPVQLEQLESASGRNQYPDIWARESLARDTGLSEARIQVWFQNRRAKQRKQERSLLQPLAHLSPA
Chain of ALX3 (Homo sapiens, UniProt O95076 139-225, N203S) (O95076 139-225 N203S): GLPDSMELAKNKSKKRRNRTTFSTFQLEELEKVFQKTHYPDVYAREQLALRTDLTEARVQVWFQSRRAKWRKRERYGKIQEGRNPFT
Chain of ALX3 (Homo sapiens, UniProt O95076 139-225) (O95076 139-225): as the sequence (O95076 139-225 N203S) above, with S65N counted along it
Chain of ALX3 (Homo sapiens, UniProt O95076 139-225, N203Q) (O95076 139-225 N203Q): as the sequence (O95076 139-225 N203S) above, with S65Q counted along it
Chain of ALX3 (Homo sapiens, UniProt O95076 139-225, L168Q) (O95076 139-225 L168Q): as the sequence (O95076 139-225 N203S) above, with L30Q, S65N counted along it
Chain of ALX3 (Homo sapiens, UniProt O95076 139-225, L168V) (O95076 139-225 L168V): as the sequence (O95076 139-225 N203S) above, with L30V, S65N counted along it

For AGGAGCTG, the binding signal [1] was 6.51 upbm affinity estimate (log intensity, higher = more binding, comparable within an allelic series), the binding signal [2] was 6.45 upbm affinity estimate (log intensity, higher = more binding, comparable within an allelic series) and the binding signal [3] was 6.4 upbm affinity estimate (log intensity, higher = more binding, comparable within an allelic series). The binding signal [4] was 6.4 upbm affinity estimate (log intensity, higher = more binding, comparable within an allelic series) and the binding signal [5] was 6.28 upbm affinity estimate (log intensity, higher = more binding, comparable within an allelic series).
With CCGGTCAG the binding signal [1] was 6.41 upbm affinity estimate (log intensity, higher = more binding, comparable within an allelic series), the binding signal [2] was 6.5 upbm affinity estimate (log intensity, higher = more binding, comparable within an allelic series) and the binding signal [3] was 6.57 upbm affinity estimate (log intensity, higher = more binding, comparable within an allelic series). For the same sequence, the binding signal [4] was 6.6 upbm affinity estimate (log intensity, higher = more binding, comparable within an allelic series) and the binding signal [5] was 6.53 upbm affinity estimate (log intensity, higher = more binding, comparable within an allelic series).
With CGACGTTC the binding signal [1] was 6.45 upbm affinity estimate (log intensity, higher = more binding, comparable within an allelic series), the binding signal [2] was 6.3 upbm affinity estimate (log intensity, higher = more binding, comparable within an allelic series) and the binding signal [3] was 6.42 upbm affinity estimate (log intensity, higher = more binding, comparable within an allelic series). The binding signal [4] was 6.41 upbm affinity estimate (log intensity, higher = more binding, comparable within an allelic series) and the binding signal [5] was 6.52 upbm affinity estimate (log intensity, higher = more binding, comparable within an allelic series).
CACCCCCC was tested, and the binding signal [1] was 6.39 upbm affinity estimate (log intensity, higher = more binding, comparable within an allelic series), the binding signal [2] was 6.4 upbm affinity estimate (log intensity, higher = more binding, comparable within an allelic series) and the binding signal [6] was 7.67 upbm affinity estimate (log intensity, higher = more binding, comparable within an allelic series). The binding signal [7] was 7.7 upbm affinity estimate (log intensity, higher = more binding, comparable within an allelic series), the binding signal [8] was 6.46 upbm affinity estimate (log intensity, higher = more binding, comparable within an allelic series) and the binding signal [3] was 6.54 upbm affinity estimate (log intensity, higher = more binding, comparable within an allelic series). For the same sequence, the binding signal [9] was 6.42 upbm affinity estimate (log intensity, higher = more binding, comparable within an allelic series), the binding signal [10] was 7.45 upbm affinity estimate (log intensity, higher = more binding, comparable within an allelic series) and the binding signal [4] was 6.38 upbm affinity estimate (log intensity, higher = more binding, comparable within an allelic series). The binding signal [11] was 7.59 upbm affinity estimate (log intensity, higher = more binding, comparable within an allelic series), the binding signal [12] was 6 upbm affinity estimate (log intensity, higher = more binding, comparable within an allelic series) and the binding signal [5] was 6.45 upbm affinity estimate (log intensity, higher = more binding, comparable within an allelic series). For the same sequence, the binding signal [13] was 7.71 upbm affinity estimate (log intensity, higher = more binding, comparable within an allelic series).
In the case of CAGAGTCA, the binding signal [1] is reported as 6.47 upbm affinity estimate (log intensity, higher = more binding, comparable within an allelic series), the binding signal [2] is reported as 6.43 upbm affinity estimate (log intensity, higher = more binding, comparable within an allelic series) and the binding signal [3] is reported as 6.67 upbm affinity estimate (log intensity, higher = more binding, comparable within an allelic series). For the same sequence, the binding signal [4] was 6.59 upbm affinity estimate (log intensity, higher = more binding, comparable within an allelic series) and the binding signal [5] was 6.54 upbm affinity estimate (log intensity, higher = more binding, comparable within an allelic series).
For CTGCCAGC, the binding signal [1] was 6.31 upbm affinity estimate (log intensity, higher = more binding, comparable within an allelic series), the binding signal [2] was 6.34 upbm affinity estimate (log intensity, higher = more binding, comparable within an allelic series) and the binding signal [14] was 9.39 upbm affinity estimate (log intensity, higher = more binding, comparable within an allelic series). For the same sequence, the binding signal [15] was 8.09 upbm affinity estimate (log intensity, higher = more binding, comparable within an allelic series), the binding signal [3] was 6.43 upbm affinity estimate (log intensity, higher = more binding, comparable within an allelic series) and the binding signal [4] was 6.51 upbm affinity estimate (log intensity, higher = more binding, comparable within an allelic series). The binding signal [16] was 9.37 upbm affinity estimate (log intensity, higher = more binding, comparable within an allelic series) and the binding signal [5] was 6.4 upbm affinity estimate (log intensity, higher = more binding, comparable within an allelic series).
For ATTGATTC, the binding signal [1] was 7.97 upbm affinity estimate (log intensity, higher = more binding, comparable within an allelic series), the binding signal [2] was 8.12 upbm affinity estimate (log intensity, higher = more binding, comparable within an allelic series) and the binding signal [3] was 7.41 upbm affinity estimate (log intensity, higher = more binding, comparable within an allelic series). For the same sequence, the binding signal [4] was 7.74 upbm affinity estimate (log intensity, higher = more binding, comparable within an allelic series).
With GAAAGGCC the binding signal [1] was 6.41 upbm affinity estimate (log intensity, higher = more binding, comparable within an allelic series), the binding signal [2] was 6.39 upbm affinity estimate (log intensity, higher = more binding, comparable within an allelic series) and the binding signal [8] was 6.76 upbm affinity estimate (log intensity, higher = more binding, comparable within an allelic series). The binding signal [3] was 6.49 upbm affinity estimate (log intensity, higher = more binding, comparable within an allelic series), the binding signal [9] was 6.79 upbm affinity estimate (log intensity, higher = more binding, comparable within an allelic series) and the binding signal [4] was 6.47 upbm affinity estimate (log intensity, higher = more binding, comparable within an allelic series). The binding signal [12] was 6.75 upbm affinity estimate (log intensity, higher = more binding, comparable within an allelic series) and the binding signal [5] was 6.63 upbm affinity estimate (log intensity, higher = more binding, comparable within an allelic series).
With CACCCGGC the binding signal [1] was 6.47 upbm affinity estimate (log intensity, higher = more binding, comparable within an allelic series), the binding signal [2] was 6.48 upbm affinity estimate (log intensity, higher = more binding, comparable within an allelic series) and the binding signal [14] was 9.18 upbm affinity estimate (log intensity, higher = more binding, comparable within an allelic series). For the same sequence, the binding signal [3] was 6.53 upbm affinity estimate (log intensity, higher = more binding, comparable within an allelic series), the binding signal [4] was 6.47 upbm affinity estimate (log intensity, higher = more binding, comparable within an allelic series) and the binding signal [16] was 9.14 upbm affinity estimate (log intensity, higher = more binding, comparable within an allelic series). The binding signal [5] was 6.3 upbm affinity estimate (log intensity, higher = more binding, comparable within an allelic series).
In the case of CCGCCGAG, the binding signal [1] is reported as 6.43 upbm affinity estimate (log intensity, higher = more binding, comparable within an allelic series), the binding signal [2] is reported as 6.32 upbm affinity estimate (log intensity, higher = more binding, comparable within an allelic series) and the binding signal [17] is reported as 9.67 upbm affinity estimate (log intensity, higher = more binding, comparable within an allelic series). The binding signal [3] was 6.49 upbm affinity estimate (log intensity, higher = more binding, comparable within an allelic series), the binding signal [4] was 6.43 upbm affinity estimate (log intensity, higher = more binding, comparable within an allelic series) and the binding signal [5] was 6.38 upbm affinity estimate (log intensity, higher = more binding, comparable within an allelic series).
CAATATCG was tested, and the binding signal [1] was 7.31 upbm affinity estimate (log intensity, higher = more binding, comparable within an allelic series), the binding signal [2] was 7.37 upbm affinity estimate (log intensity, higher = more binding, comparable within an allelic series) and the binding signal [3] was 7.14 upbm affinity estimate (log intensity, higher = more binding, comparable within an allelic series). For the same sequence, the binding signal [4] was 7.2 upbm affinity estimate (log intensity, higher = more binding, comparable within an allelic series).
